Here are results for 7 molecules from PubChem BioAssay (NCATS).

Several values for one entry are separate records, joined by “and”; a condition that tells them apart may be missing. Equal entries are not always repeated. Results filed as inconclusive are left out. Activity calls are given as the source filed them. Unless noted, calls follow the shape of the dose curve; as a rule, active = well fitted curve in either direction with a large enough effect (not every such curve was filed as active); inconclusive = small, poorly fitted or top-dose-only effect, or another doubt; inactive = flat fitted curve, though single readings scatter.

Test [1] in a line: AP1 Signaling Pathway (AID 357).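 Also: ME-180 reporter cells stimulated with EGF at its EC50 level; % is scaled to controls: 0 for no effect and ±100 for the full control effect.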 As to conditions: ME-180 AP-1-bla reporter, EGF-induced, beta-lactamase ratio, 5 h. The method in brief:
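Read-out was the 460nm/530nm emission ratio (excitation 405nm) after CCF4 loading for 2.5 hours at room temperature. Cells carried an AP-1-driven beta-lactamase reporter, were stimulated with EC50 EGF plus compound for 5 hours, and AC50 values came from titrations.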

Test [2] can be described thus: NFAT Signaling Pathway (AID 444).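 Also: carbachol stimulus at about its EC50 of 1 µM final; % is scaled to controls: 0 for no effect and ±100 for the full control effect.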 As to conditions: Jurkat NFAT-bla M1, carbachol, beta-lactamase ratio, 5 h. The method in brief:
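Jurkat cells with NFAT-driven β-lactamase reporter and co-expressed M1 receptor, stimulated with carbachol (final 1 uM, ~EC50), compound titration, 5 h at 37 °C. CCF4 loaded 1 h at RT; 460/530 nm ratio gave %activity and AC50.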

The nature of test [3]: Stat Signaling Pathway (AID 446).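 Also: ME-180 cervical cancer cells given 40 pM IL-6 alongside compound; SIE-controlled beta-lactamase reporter measured as 460/530 nm FRET emission ratio; % is scaled to controls: 0 for no effect and ±100 for the full control effect.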 As to conditions: ME-180 SIE beta-lactamase reporter, IL-6 stimulated, 5 h. In a few lines: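 ME-180 SIE-bla cells; overnight plating; cpd + IL-6 40 pM, 5 h, 37 C; LiveBLAzer 2.5 h RT; 460/530 nm emission ratio. Normalized to 300 pM IL-6 and 125 nM JAK inhibitor controls.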
Test [4] addresses Glucocorticoid receptor (Homo sapiens) (UniProt P04150). Briefly: GR-EFC Redistribution (AID 451; calls by dose curve; also: potency is read from the fitted curve at half-maximal effect). As to conditions: CHO-K1 GR-EFC translocation, beta-gal luminescence, 2 h. In a few lines: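 CHO-K1 cells expressing nuclear EA and GR-ED fragments of b-gal; compounds titrated up to 46 uM final, 2 h at 37 C. GR nuclear translocation read as complemented b-gal luminescence after 1 h RT detection.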

In test [5] the target is Mitogen-activated protein kinase 10 (Mus musculus) (UniProt Q61831). Description: JNK3 AlphaScreen Assay (AID 530).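 Also: kinase came from lysate of stimulated human HepG2 cells; signal reports phosphorylation of biotinylated GST-cJun 1-79 at Ser73 with 10 µM ATP; % is scaled to controls: 0 for no effect and ±100 for the full control effect.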 The method in brief:
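qHTS format: compounds tested as titrations against IL-1beta/TNF-alpha-activated HepG2 lysate JNK3 with biotin-GST-cJun substrate and 10 uM ATP at room temperature. Loss of anti-phospho-cJun AlphaScreen signal indicates inhibition.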
Background: Bead proximity is the source of the signal in Alpha formats.

Test [6] can be described thus: qHTS Assay for Lipid Storage Modulators (AID 1519; calls by dose curve). As to conditions: Drosophila S3 cells, BODIPY lipid droplet/cell ratio, laser cytometry, cells loaded with oleic acid. The method in brief:
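Cells seeded at 5,000 per well were treated with compounds over a concentration series and loaded with oleic acid (400 uM, as added). Lipid droplet fluorescence (488 nm excitation, 500-530 nm channel) was read by laser-scanning cytometry and normalized to 20 uM Triacsin C.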
In general terms: qHTS replaces the single test concentration by a dilution series.

Test [7] concerns the target Cytochrome P450 1A2 (Homo sapiens) (UniProt P05177). Briefly: p450-cyp1a2 (AID 410; calls by dose curve; also: potency is read from the fitted curve at half-maximal effect;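 as to activity change, negative = inhibition: -100% = full effect of reference inhibitor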). In a few lines:
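Inhibition was calculated relative to 57 uM furafylline (full inhibition). The reaction used human CYP1A2 at 20nM with Luciferin-ME at its Km, 100uM, driven by an NADPH-regenerating system for 60 min at room temperature.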

The target of test [8] is Glucocorticoid receptor (Homo sapiens) (UniProt P04150). Briefly: GR-GFP Redistribution (AID 450;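 active = compounds whose dose series gives a full or clear partial fitted curve of increased nuclear translocation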; also: potency is read from the fitted curve at half-maximal effect). The conditions noted are these: U2OS GR-GFP nuclear translocation, laser cytometry, 2 h.
Test [9] deals with 3',5'-cyclic-AMP phosphodiesterase 4B (Homo sapiens) (UniProt Q07343). Briefly: qHTS Assay for Inhibitors of PDE-IV (AID 607; active = well fitted activation curve with a large enough effect in the main read-out, with a control signal flat, not every such curve was filed as active; also: % of control where 0% means no effect). The method in brief: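 ACTOne HEK293 cells carry a modified cAMP-gated CNG channel and express endogenous PDE4; plated 1000 cells/well, compounds up to 22.9 uM final. Membrane-potential dye fluorescence (ex 535/em 590) was read; parental cells received 10 uM forskolin + 100 uM RO 20-1724.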

Test [10] has as its target Ubiquitin carboxyl-terminal hydrolase 1 (Homo sapiens) (UniProt O94782). Description: Inhibitors of USP1/UAF1: Pilot qHTS (AID 504865; active = well fitted inhibition curve with a large enough effect;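 also: rhodamine fluorescence freed from ubiquitin-rhodamine substrate followed over time; top concentration of the series differs between compounds; % is scaled to controls: 0 for no effect and ±100 for the full control effect; nearly all actives have a fitted effect of over 35% in size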). In a few lines:
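Deubiquitinase activity followed as kinetic rhodamine fluorescence release from 150 nM Ub-Rho. 1 nM USP1/UAF1 with compound, after 15 min room-temperature preincubation, in HEPES pH 7.8 buffer containing TCEP, EDTA, BSA and Tween-20.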

[11] abbreviates: at 7.69 µM (top of the series) unless noted.
The mark [12] stands for this setting: measured here: cell count channel max response.
Where [13] appears, read: measured here: lipid channel max response.

Chain of Cytochrome P450 1A2 (Homo sapiens) (P05177 whole entry, looked up): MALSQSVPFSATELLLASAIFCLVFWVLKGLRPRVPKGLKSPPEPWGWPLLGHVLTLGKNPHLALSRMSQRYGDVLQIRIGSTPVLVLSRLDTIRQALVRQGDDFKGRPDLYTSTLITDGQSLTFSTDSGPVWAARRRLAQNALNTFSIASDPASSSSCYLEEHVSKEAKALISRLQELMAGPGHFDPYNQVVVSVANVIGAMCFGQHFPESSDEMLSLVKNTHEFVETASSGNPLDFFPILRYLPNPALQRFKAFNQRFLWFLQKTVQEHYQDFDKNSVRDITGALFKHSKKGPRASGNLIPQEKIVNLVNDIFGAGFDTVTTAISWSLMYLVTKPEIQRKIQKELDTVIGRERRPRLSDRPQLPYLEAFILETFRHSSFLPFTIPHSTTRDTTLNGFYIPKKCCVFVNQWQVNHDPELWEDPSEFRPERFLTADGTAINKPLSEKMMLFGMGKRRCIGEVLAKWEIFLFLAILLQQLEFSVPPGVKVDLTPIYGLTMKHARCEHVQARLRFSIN
Chain of 3',5'-cyclic-AMP phosphodiesterase 4B (Homo sapiens) (Q07343 whole entry, looked up): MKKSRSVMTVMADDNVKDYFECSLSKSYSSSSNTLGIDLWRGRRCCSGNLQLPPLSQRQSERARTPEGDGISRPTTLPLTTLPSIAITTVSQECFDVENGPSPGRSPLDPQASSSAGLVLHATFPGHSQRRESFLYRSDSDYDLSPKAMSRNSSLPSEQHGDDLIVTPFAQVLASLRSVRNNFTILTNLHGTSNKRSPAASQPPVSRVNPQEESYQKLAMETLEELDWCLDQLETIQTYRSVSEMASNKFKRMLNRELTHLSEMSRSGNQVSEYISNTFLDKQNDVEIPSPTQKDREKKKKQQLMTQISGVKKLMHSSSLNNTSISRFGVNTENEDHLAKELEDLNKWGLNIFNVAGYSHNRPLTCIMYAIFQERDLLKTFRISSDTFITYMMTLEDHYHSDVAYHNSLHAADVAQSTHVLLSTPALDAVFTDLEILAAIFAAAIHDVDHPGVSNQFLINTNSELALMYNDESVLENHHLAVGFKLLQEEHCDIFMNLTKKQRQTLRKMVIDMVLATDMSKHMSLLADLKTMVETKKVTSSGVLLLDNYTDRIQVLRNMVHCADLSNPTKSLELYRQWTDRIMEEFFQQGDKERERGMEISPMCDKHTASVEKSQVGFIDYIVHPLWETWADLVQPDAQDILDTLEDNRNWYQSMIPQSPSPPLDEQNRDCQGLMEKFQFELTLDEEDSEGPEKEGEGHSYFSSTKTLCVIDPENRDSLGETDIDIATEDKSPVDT
Chain of Glucocorticoid receptor (Homo sapiens) (P04150 whole entry, looked up, the tested form may be a part): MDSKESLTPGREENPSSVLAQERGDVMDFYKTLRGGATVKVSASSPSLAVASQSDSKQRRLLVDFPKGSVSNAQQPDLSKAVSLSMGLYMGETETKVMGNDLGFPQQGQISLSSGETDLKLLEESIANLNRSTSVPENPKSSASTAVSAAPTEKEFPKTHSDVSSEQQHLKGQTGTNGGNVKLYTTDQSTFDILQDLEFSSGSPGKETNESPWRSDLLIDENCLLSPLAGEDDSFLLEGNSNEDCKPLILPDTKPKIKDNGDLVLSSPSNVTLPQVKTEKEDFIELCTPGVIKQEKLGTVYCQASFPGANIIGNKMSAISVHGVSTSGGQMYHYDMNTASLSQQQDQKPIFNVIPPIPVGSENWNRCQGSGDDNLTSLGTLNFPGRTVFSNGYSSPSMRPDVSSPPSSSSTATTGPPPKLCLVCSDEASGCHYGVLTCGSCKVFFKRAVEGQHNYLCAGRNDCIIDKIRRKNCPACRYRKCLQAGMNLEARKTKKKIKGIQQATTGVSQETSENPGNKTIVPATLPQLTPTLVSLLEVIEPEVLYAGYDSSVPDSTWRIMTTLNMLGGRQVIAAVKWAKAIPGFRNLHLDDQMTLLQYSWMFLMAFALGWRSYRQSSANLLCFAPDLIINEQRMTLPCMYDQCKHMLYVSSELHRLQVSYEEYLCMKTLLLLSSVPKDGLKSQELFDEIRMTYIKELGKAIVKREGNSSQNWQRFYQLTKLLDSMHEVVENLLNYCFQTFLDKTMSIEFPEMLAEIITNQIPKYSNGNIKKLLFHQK
Chain of Ubiquitin carboxyl-terminal hydrolase 1 (Homo sapiens) (O94782 whole entry, looked up): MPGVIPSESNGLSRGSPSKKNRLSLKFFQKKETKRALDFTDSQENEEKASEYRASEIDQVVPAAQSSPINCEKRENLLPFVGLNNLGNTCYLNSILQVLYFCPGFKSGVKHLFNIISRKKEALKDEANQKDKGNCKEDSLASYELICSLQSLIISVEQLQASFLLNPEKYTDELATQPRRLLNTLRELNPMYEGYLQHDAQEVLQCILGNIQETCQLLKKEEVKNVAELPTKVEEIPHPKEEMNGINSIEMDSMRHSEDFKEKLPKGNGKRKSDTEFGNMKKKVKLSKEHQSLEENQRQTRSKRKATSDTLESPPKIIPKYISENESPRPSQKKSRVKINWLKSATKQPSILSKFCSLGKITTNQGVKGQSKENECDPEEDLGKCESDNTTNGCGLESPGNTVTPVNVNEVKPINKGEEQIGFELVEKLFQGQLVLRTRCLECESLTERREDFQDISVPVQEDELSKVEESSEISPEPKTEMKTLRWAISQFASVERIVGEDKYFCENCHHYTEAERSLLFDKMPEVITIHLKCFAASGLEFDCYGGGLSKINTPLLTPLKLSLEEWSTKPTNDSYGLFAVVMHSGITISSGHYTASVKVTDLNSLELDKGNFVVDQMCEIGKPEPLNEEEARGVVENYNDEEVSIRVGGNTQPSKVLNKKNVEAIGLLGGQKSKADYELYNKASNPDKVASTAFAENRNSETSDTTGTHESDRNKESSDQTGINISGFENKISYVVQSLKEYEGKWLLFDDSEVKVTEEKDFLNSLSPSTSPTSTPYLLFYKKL

`COc1ccccc1CN1CC[C@@]2(CCCN(C(=O)c3ccco3)C2)C1`: the activity change, negative = inhibition is -2.43% (inactive) in [1] (setting [11]), -21.8% (inactive) in [2] (setting [11]) and 1.52% (inactive) in [6] (at 57.5 µM (top of the series)). Also, the activity, negative = inhibition in [3] (setting [11]) is -8.66% (inactive). In test [4], the Potency was > 46 µM (inactive). In [5], the Potency entry was “inactive”. Also, the max response in test [6] (setting [12]) stood at 4.46%; in test [6] (setting [13]), 8.6%.
For the molecule `CN(C)c1ccc(-c2ccc3ncnc(NCc4ccccc4)c3c2)cc1`, the Potency was 0.501 µM (active) in [7], > 46 µM (inactive) in [8] and > 46 µM (inactive) in test [4]. For the same molecule, in [3] (setting [11]), the activity, negative = inhibition is -1.76% (inactive). Besides, the Potency result in [9] was “inactive”. Besides, the activity change, negative = inhibition in test [6] (at 57.5 µM (top of the series)) was 2.65% (inactive). Moreover, the max response in test [6] (setting [12]) is -18.1%; in [6] (setting [13]), -15.6%.
On to `N#Cc1ccc(CN2CCCC3(CCNCC3)C2)cc1`, for which the results for the activity change, negative = inhibition in [1] (setting [11]), in test [2] (setting [11]) and in [6] (at 57.5 µM (top of the series)) were 6.69% (inactive), -22.5% (inactive) and 1.45% (inactive), respectively. For the same molecule, in test [3] (setting [11]), the activity, negative = inhibition was -0.579% (inactive). The Potency in test [4] was > 46 µM (inactive). Also, the Potency entry in [5] and in test [9] was “inactive” each time. In addition, the max response in [6] (setting [12]) came out at 12.8%; in test [6] (setting [13]) it was 18.2%.
For `N#Cc1ccc(CN2CCCC3(CCN(C(=O)c4cc(C(F)(F)F)cc(C(F)(F)F)c4)CC3)C2)cc1`, the activity change, negative = inhibition is 16.4% (inactive) in test [1] (setting [11]) and 1.75% (inactive) in test [6] (at 57.5 µM (top of the series)). Also, in test [3] (setting [11]), the activity, negative = inhibition was -17.3% (inactive). The Potency in [4] is > 46 µM (inactive). Moreover, the Potency result in [5] and in test [9] was “inactive” throughout. Further, the max response in [6] (setting [12]) stood at 18.7%; in test [6] (setting [13]), 26.7%.
As to `O=C(Nc1cccc(F)c1)N1CCC2(CC1)CCN(C(=O)c1cc(C(F)(F)F)cc(C(F)(F)F)c1)CC2`, the activity change, negative = inhibition in [1] (setting [11]) was -6.27% (inactive); in test [6] (at 57.5 µM (top of the series)), -8.79% (inactive). Further, in test [3] (setting [11]), the activity, negative = inhibition is 8.94% (inactive). Besides, the Potency in test [4] was > 46 µM (inactive). In addition, the Potency entry in test [9] is “inactive”. Besides, the max response in test [6] (setting [12]) is -4.14%; in test [6] (setting [13]), -9.94%.
As to `C[C@@]12CCC(=O)C=C1CC[C@H]1[C@H]3CC[C@](O)(C(=O)CO)[C@]3(C)CC(=O)[C@@H]12`, the activity change, negative = inhibition in [1] (at 17.2 µM (top of the series)) was 11.7% (inactive); in test [1] (at 38 µM (top of the series)), -1.21% (inactive); in test [2] (at 17.2 µM (top of the series)), -13.1% (inactive); in test [2] (at 38 µM (top of the series)), -9.72% (inactive); in test [6] (at 25.7 µM (top of the series)), -1.59% (inactive). Also, the Potency result in test [7], in test [9] and in test [10] was “inactive” throughout. Also, the activity, negative = inhibition in test [3] (at 17.2 µM (top of the series)) was 8.63% (inactive); in test [3] (at 38 µM (top of the series)) it was -7% (inactive). Also, the Potency in [8] is 0.431 µM (active); in test [4], > 46 µM (inactive) and > 20.6 µM (inactive). Also, the max response was -0.115% in test [6] (setting [12]) and -3.69% in [6] (setting [13]).
Regarding `O=C(O)/C=C\c1ccc(O)c(O)c1`, the activity change, negative = inhibition was -12.5% (inactive) in [1] (at 17.2 µM (top of the series)), -5.91% (inactive) in test [1] (at 38 µM (top of the series)), -7.46% [at 38 µM] (inactive) in test [2] (setting [11]) and -3.56% (inactive) in test [6] (at 25.7 µM (top of the series)). Moreover, the Potency entry in test [7], in [5], in test [9] and in [10] was “inactive” throughout. In addition, the activity, negative = inhibition in test [3] (at 17.2 µM (top of the series)) is 3.52% (inactive); in test [3] (at 38 µM (top of the series)) it was 10.1% (inactive). Also, the Potency was > 46 µM (inactive) and > 20.6 µM (inactive) in test [8]; > 46 µM (inactive) and > 20.6 µM (inactive) in test [4]. In addition, the max response in [6] (setting [12]) is -1.26%; in test [6] (setting [13]), -2.45%.
